# Assay results from PubChem BioAssay (NCI).
# The panel holds about 79,000 compounds, 15% with a hit somewhere; the sample as a whole holds those more often. Unmarked numbers belong to inactive results. The source made the active and inactive calls. No stated cut-off is given here; in the data, active means growth inhibition above about 70%; inactive means the rest.
# Columns and labels:
# [1] = NCI Yeast Anticancer Drug Screen. Data for the rad50 strain (AID 155);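 further: 0% = growth of vehicle-only cultures of the same strain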; settings: S. cerevisiae rad50 strain growth inhibition, stronger effect = higher value
# How it was run: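 Growth of the mutant yeast was measured after compound exposure and referenced to vehicle-treated cultures.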
# [2] = NCI Yeast Anticancer Drug Screen. Data for the mec2-1 strain (AID 157); settings: S. cerevisiae mec2-1 strain, stronger effect = higher value
# How it was run: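 Cells of the genetically defined mec2-1 yeast strain are incubated with test compound. Inhibition of growth is calculated against vehicle-treated controls.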
# [3] = NCI Yeast Anticancer Drug Screen. Data for the sgs1 mgt1 strain (AID 161);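 further: 0% = growth of cultures given vehicle only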; settings: S. cerevisiae sgs1 mgt1 strain, stronger effect = higher value
# How it was run: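 Mutant yeast exposed to compound; growth scored against vehicle-only wells.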
# [4] = NCI Yeast Anticancer Drug Screen. Data for the cln2 rad14 strain (AID 165);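 further: 0% = growth equal to vehicle treated cultures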; settings: S. cerevisiae cln2 rad14 strain, stronger effect = higher value
# How it was run: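 The screen exposed genetically defined yeast (cln2 rad14) to test compounds and scored growth inhibition relative to vehicle-treated controls.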
# [5] = NCI Yeast Anticancer Drug Screen. Data for the bub3 strain (AID 167); settings: S. cerevisiae bub3 mutant strain, stronger effect = higher value
# How it was run: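 Whole-cell yeast assay. The mutant strain was incubated with compounds, and growth inhibition was determined by comparison with vehicle-treated cells.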
# [6] = NCI Yeast Anticancer Drug Screen. Data for the mlh1 rad18 strain (AID 175); settings: S. cerevisiae mlh1 rad18 strain growth inhibition, stronger effect = higher value
# How it was run: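 Compound-treated yeast growth, normalised to vehicle controls. Strain bears defined DNA repair mutations.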
# [7] = at 5.0 µM (retest, dose inferred, filed as 0.5)
# [8] = at 50.0 µM (retest, dose inferred, filed as 5.0)
SMILES,"growth inhibition [1, 7]","growth inhibition [1, 8]",growth inhibition ([1]; at 50.0 µM),"growth inhibition [2, 7]","growth inhibition [2, 8]",growth inhibition ([2]; at 50.0 µM),"growth inhibition [3, 7]","growth inhibition [3, 8]",growth inhibition ([3]; at 50.0 µM),"growth inhibition [4, 7]","growth inhibition [4, 8]",growth inhibition ([4]; at 50.0 µM),"growth inhibition [5, 7]","growth inhibition [5, 8]",growth inhibition ([5]; at 50.0 µM),"growth inhibition [6, 7]","growth inhibition [6, 8]",growth inhibition ([6]; at 50.0 µM)
NCCSC1(O)C(=O)c2ccccc2C1=O,35%,92% (active),94.4% (active),18%,72% (active),65.7%,-4%,64%,56.1%,-3%,46%,59.3%,-3%,43%,48.5%,0%,70% (active),75.2% (active)
CCOC(=O)N1CCN(CCCCCCOc2c(Cl)cc(Cl)cc2Cl)CC1,45%,98% (active),98.7% (active),41%,99% (active),96.1% (active),71% (active),99% (active),92% (active),58%,98% (active),98.4% (active),64%,98% (active),97.2% (active),49%,99% (active),98.2% (active)
O=[N+]([O-])/C(Br)=C\c1ccc([N+](=O)[O-])cc1,19%,99% (active),99.4% (active),4%,100% (active),96.8% (active),9%,100% (active),99.6% (active),17%,99% (active),92% (active),40%,99% (active),94.9% (active),54%,99% (active),99.5% (active)
CCCCCCCCCCCCCCCC[N+](C)(C)C(C)c1ccccc1 (configuration not stated),98% (active),98% (active),90.5% (active),98% (active),99% (active),90.7% (active),99% (active),99% (active),90.5% (active),99% (active),99% (active),86% (active),98% (active),98% (active),92.6% (active),98% (active),97% (active),91.8% (active)
O=c1[nH]c2ccc([N+](=O)[O-])c(Cl)c2c2ccccc12,74% (active),97% (active),9.1%,21%,98% (active),12.3%,38%,98% (active),9%,9%,95% (active),-46.8%,19%,97% (active),1.05%,70% (active),96% (active),39.9%
O=S(=O)(SCc1ccccc1)C(c1ccccc1)c1ccccc1,10%,6%,89.7% (active),13%,6%,98.6% (active),13%,31%,98% (active),5%,-17%,95.5% (active),13%,39%,99.1% (active),20%,18%,98% (active)
CC/C=C(\C)CC(C)O (configuration not stated),-3%,16%,64.9%,-4%,3%,43.8%,-3%,18%,77.6% (active),1%,9%,59.7%,1%,-5%,57%,-3%,8%,54.9%
O=C1OC2(c3ccc(O)cc3Oc3cc(O)ccc32)c2c1c(-c1ccccc1)c(-c1ccccc1)c(-c1ccccc1)c2-c1ccccc1,26%,83% (active),76.7% (active),13%,52%,36.6%,14%,50%,39.9%,-10%,34%,-14.4%,-1%,59%,50.9%,6%,73% (active),62.8%
Cc1c2cnccc2c(C)c2c1c1ccccc1n2Cc1ccccc1,3%,98% (active),89% (active),-2%,75% (active),25.5%,-2%,94% (active),48.8%,-1%,91% (active),28.4%,-3%,93% (active),59.5%,-8%,97% (active),62.7%
O=[N+]([O-])c1ccc(O)c(-c2ccccc2)c1,3%,99% (active),99.3% (active),-31%,99% (active),99.7% (active),6%,99% (active),98.8% (active),6%,99% (active),98.7% (active),-2%,98% (active),99.2% (active),5%,99% (active),99.2% (active)
CSc1nc(NC2OC(CO)C(O)C(O)C2O)c(Cl)c(=O)[nH]1 (configuration not stated),-1%,-1%,42.1%,0%,-1%,4.45%,-2%,0%,12.4%,1%,-2%,-3.85%,-1%,4%,-1.4%,2%,-1%,1.05%
C=C(Br)CN(CC(=C)Br)C(C)=O,17%,21%,-11.7%,17%,14%,-11.1%,25%,16%,-2.5%,15%,24%,-45.4%,14%,10%,-1.4%,22%,21%,-53.9%
C=C1CC[C@@H]2C(C)(C)C(O)CCC2(C)C1COc1ccc2ccc(=O)oc2c1 (some centres not stated),-10%,94% (active),85.5% (active),-4%,97% (active),89.3% (active),-1%,92% (active),86.7% (active),-5%,94% (active),85.8% (active),-40%,94% (active),86.5% (active),-38%,93% (active),82.8% (active)
CSCCOC(=O)c1cc(NC(=S)c2ccoc2C)ccc1Cl,13%,78% (active),82.5% (active),-8%,78% (active),68.9%,10%,85% (active),66.4%,14%,83% (active),67%,17%,88% (active),73.9% (active),-7%,85% (active),63%
S=C(CSc1ccccc1)Nc1cccc2ccccc12,15%,82% (active),77% (active),-12%,51%,28.4%,-4%,67%,31.3%,-11%,72% (active),58.5%,4%,81% (active),81.7% (active),1%,81% (active),79.5% (active)
O=C1Oc2cc3c(c4cccc1c24)OCN(c1ccccc1)C3,-22%,25%,62.5%,-24%,19%,49.9%,-11%,18%,78.2% (active),-15%,15%,35%,-17%,25%,49%,-5%,49%,58%
C=CC1(c2ccc(OC)cc2)OCCCO1,-11%,99% (active),89.7% (active),-13%,99% (active),92.4% (active),-16%,99% (active),87.5% (active),27%,99% (active),88.7% (active),-27%,100% (active),90.8% (active),-16%,97% (active),89% (active)
O=C(NCc1ccc(F)cc1)c1ccc(C(=O)NCc2ccc(F)cc2)cc1,1%,-4%,-6.6%,-19%,21%,-4.05%,-13%,2%,-13.1%,2%,6%,58.4%,1%,7%,-6.9%,-8%,-20%,-10.1%
O=C(C=P(c1ccccc1)(c1ccccc1)c1ccccc1)c1ccc(Cl)cc1,5%,98% (active),98.8% (active),12%,99% (active),99.2% (active),19%,99% (active),99% (active),-10%,98% (active),98.7% (active),16%,99% (active),98.5% (active),-16%,99% (active),99% (active)
